# Assay results: PubChem BioAssay AID1508622 (National Center for Advancing Translational Sciences (NCATS), 2021)
# Activity calls are given as the source filed them. A call without a number means that no potency is given here. Calls come from the whole dose curve; as a rule, active = well fitted activation curve with a large enough effect; inconclusive = small, poorly fitted or top-dose-only effect; inactive = no such curve, though single readings can be large or run the other way.
# Assay: Confirmatory qHTS for Identification of Small Molecule Activators of Huntingtin-Antisense Promoter Activity
# Details: HEK293 HTT-AS promoter firefly luciferase reporter, 24 h; series mostly up to 57.5 µM
# Method in brief: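 Plated reporter HEK293 cells (24 h) received library compounds at up to 57.5 uM final or 50 uM PTC124, incubated 24 h at 37C; firefly luciferase luminescence was then recorded with Dual-Glo reagent.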
# Potency is the fitted concentration of half-maximal effect.
row,SMILES,Potency
1,O=S(=O)(Nc1ccc(OC(F)(F)F)cc1)c1ccc(N2CCCCS2(=O)=O)cc1,inactive
2,O=C(CSc1nccn1Cc1ccc(F)cc1)Nc1nc2ccccc2s1,inactive
3,COc1cc(C2C(C(=O)Nc3ccccc3C)=C(C)Nc3nc(SCc4cc(C)ccc4C)nn32)ccc1O (centres undefined),inactive
4,COc1ccccc1N1CCN(C(CNC(=O)C(=O)NCc2ccc(C)cc2)c2cccnc2)CC1 (centres undefined),inactive
5,COc1ccc(NS(=O)(=O)c2ccc3c(c2)CCCN3C(=O)C2CCC2)cc1OC,inactive
6,Cc1ccc(NCc2cccn2-c2nnc(N3CCC(C(=O)NC(C)C)CC3)s2)cc1,inactive
7,O=c1cc(-c2ccccc2)oc2cc(O)cc(O)c12,26.9 µM (active)
8,Cc1cccc(-n2c(-c3ccco3)nc3c(cnn3-c3ccccc3C)c2=O)c1,inactive
9,Cc1cccc(NC(c2cccc(Cl)c2)c2ccc3cccnc3c2O)n1 (centres undefined),inactive
